For assay [1], the system named is Human papillomavirus type 1a protein E7 (residues 44-93). Put plainly: HPV1a E7 fragment binders on microarrays, primary screen, biochemical, small-molecule microarray, residues 44-93, 635 nm fluorescence (AID 1108).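 Further: E7 fragment applied at 1 µg/mL in TBST for 1 h at 4 C; score combines spot fluorescence with its signal to noise ratio.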 The note with it: small-molecule microarray binding, fluorescence 635 nm; higher = more signal.
Assay [2] is described as follows: modulators of HCV replicon luciferase signal, primary screen, HCV replication inhibitor project, Huh7 cells, luciferase reporter (AID 1109).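 Further: huh7 hepatoma cells harbouring a luciferase neomycin HCV replicon reporter; luciferase luminescence as measure of HCV replicon replication; test concentration not given here.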 The note with it: 48 h, higher = more signal. (In general: Replicon systems follow genome replication, usually without infectious particles.)
For assay [3], the target named is Left-right determination factor 2 (Homo sapiens) (UniProt O00292). Put plainly: LEFTY2 binders on small-molecule microarrays, primary screen, biochemical, small-molecule microarray, 635 nm fluorescence scan (AID 1110). Particulars: LEFTY2 binding, higher = more signal.
Left-right determination factor 2 (Homo sapiens), sequence (O00292 whole entry, looked up): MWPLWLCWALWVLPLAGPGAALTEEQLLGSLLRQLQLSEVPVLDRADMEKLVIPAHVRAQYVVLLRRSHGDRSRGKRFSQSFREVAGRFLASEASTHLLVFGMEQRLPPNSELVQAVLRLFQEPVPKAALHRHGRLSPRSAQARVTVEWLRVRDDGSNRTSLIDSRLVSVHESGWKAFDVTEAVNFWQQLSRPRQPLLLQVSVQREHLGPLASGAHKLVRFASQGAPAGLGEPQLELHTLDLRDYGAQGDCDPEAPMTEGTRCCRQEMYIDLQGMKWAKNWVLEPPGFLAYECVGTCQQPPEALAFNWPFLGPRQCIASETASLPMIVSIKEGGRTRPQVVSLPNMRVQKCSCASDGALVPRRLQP
The target in assay [4] is Calmodulin-1 (Homo sapiens) (UniProt P0DP23). Put plainly: CALM1 binders on microarrays, EGTA buffer, profiling panel, biochemical, small-molecule microarray, Cy5-labelled CALM1 (AID 1111).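 Further: labelled calmodulin applied in Tris saline Tween buffer holding calcium plus EGTA and DTT.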 Particulars: Cy5-CALM1 binding fluorescence, higher = more signal.
The target is the same in assay [5]. Put plainly: calcium-bound CALM1 binders on microarrays, profiling panel, artefact control for SMM control-protein annotation, biochemical, small-molecule microarray, Cy5-labelled CALM1, plus calcium (AID 1112).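 Further: score merges spot fluorescence with signal to noise from triplicate slides.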 The note with it: Cy5-CALM1 binding fluorescence, higher = more signal.
Assay [6] is described as follows: small-molecule microarray binders of probe aWnt5a, primary screen, biochemical, biotinylated probe, 635/667 nm fluorescence (AID 1113).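 Further: score merges 667 nm fluorescence intensity with signal-to-noise per printed feature.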 Particulars: higher = more signal.
Assay [7] can be described thus: small-molecule microarray binders of probe aShh, primary screen, biochemical, biotinylated probe, 635/667 nm fluorescence (AID 1114).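 Further: probe is biotin-labelled aShh protein from a stem cell growth factor screen; measures binding of labelled protein to compounds printed on the slide; score merges feature fluorescence at 667 nm with signal-to-noise.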 Particulars: higher = more signal.
Assay [8] in a line: small-molecule microarray binders of probe aNog, primary screen, biochemical, biotinylated probe, 635/667 nm fluorescence (AID 1115).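 Further: probe is biotinylated aNog protein used at 0.15 µg/mL for 1 h at 4 C; z-score combines 667 nm fluorescence of each spot with its signal to noise.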 Particulars: higher = more signal.
The target of assay [9] is Torsin-1A-interacting protein 1 (Homo sapiens) (UniProt Q5JTV8). Put plainly: LAP1 binders from COS7 cell lysate, primary screen, small-molecule microarray, 635/667 nm fluorescence (AID 1116). The note with it: COS7-hLAP1 lysate binding, 635 nm fluorescence, higher = more signal.
Torsin-1A-interacting protein 1 (Homo sapiens), sequence (Q5JTV8 whole entry, looked up): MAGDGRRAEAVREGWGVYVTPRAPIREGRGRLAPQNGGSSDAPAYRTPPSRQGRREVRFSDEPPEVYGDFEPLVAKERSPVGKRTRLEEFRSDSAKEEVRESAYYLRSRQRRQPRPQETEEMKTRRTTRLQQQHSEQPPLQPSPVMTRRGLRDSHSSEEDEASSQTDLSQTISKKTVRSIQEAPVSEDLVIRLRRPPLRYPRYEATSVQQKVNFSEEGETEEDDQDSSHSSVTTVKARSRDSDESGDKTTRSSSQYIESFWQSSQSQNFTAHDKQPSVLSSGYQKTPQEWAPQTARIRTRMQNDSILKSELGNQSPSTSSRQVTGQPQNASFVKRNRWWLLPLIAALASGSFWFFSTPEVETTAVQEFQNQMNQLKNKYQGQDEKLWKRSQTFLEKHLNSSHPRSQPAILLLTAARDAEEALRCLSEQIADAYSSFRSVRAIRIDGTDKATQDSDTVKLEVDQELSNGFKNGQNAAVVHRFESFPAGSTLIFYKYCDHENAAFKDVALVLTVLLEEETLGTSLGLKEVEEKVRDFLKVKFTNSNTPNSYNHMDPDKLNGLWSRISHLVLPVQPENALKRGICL
Assay [10] addresses Alpha-bungarotoxin (Bungarus multicinctus) (UniProt P60615). Briefly: alpha-bungarotoxin binders on microarray, profiling panel, artefact control for SMM control protein annotation, biochemical, small-molecule microarray, Alexa647 label, 635/667 nm fluorescence (AID 1117). The note with it: alpha-BTX-A647 binding fluorescence, higher = more signal.

Alpha-bungarotoxin (Bungarus multicinctus), sequence (P60615 whole entry, looked up): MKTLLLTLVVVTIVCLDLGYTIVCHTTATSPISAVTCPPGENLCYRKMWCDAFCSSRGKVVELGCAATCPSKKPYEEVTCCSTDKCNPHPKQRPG

As to `[N-]=[N+]=Nc1ccccc1[C@@H]1OC(c2ccc(OCCCO)cc2)=N[C@]1(Cc1ccccc1)C(=O)NCCN1CCOCC1`, the composite z-score was 1.5 in assay [1]; -0.429 in assay [3]; -0.0408 in assay [4]; 0.741 in [5]; 0.0044 in assay [6]; 0.185 in assay [7]. Also, the composite z-score in assay [8] stood at 0.996; in assay [9] it was 1.52; in assay [10], 1.23. In [2], this molecule gave a z-score of -2.41.
Turning to `O=C1C[C@@](C(=O)NCc2ccccc2)(c2ccc([N+](=O)[O-])cc2)[C@@H](c2ccc(CO)cc2)N1C1CCCCC1`, the composite z-score in [1] was 0.653; in [3], 0.399; in [4] it was -0.175; in assay [5] it was -0.386; in assay [6], 0.0273; in [7] it was 0.0697. Further, the values for the composite z-score in assay [8], in assay [9] and in assay [10] were 0.786, 1.46 and 1.72, respectively. Further, in assay [2], the z-score was -1.24.
As to `C=C(COC)/C(=C/C[C@@H](OC(C)=O)c1ccccc1OCCO)c1cnc2ccccc2c1`, the composite z-score is 1.17 in [1]; 0.248 in assay [3]; 0.35 in [4]; -0.716 in [5]; -0.1 in [6]; 0.0796 in assay [7]. The composite z-score in assay [8] amounted to 0.329; in assay [9], 1.73; in [10] it was 1.56. In [2], the z-score was -1.95.
Regarding `COC(=O)[C@@]1(Cc2ccc(F)cc2)[C@H]2c3cc(C(=O)N4CCCC4)n(Cc4ccccn4)c3C[C@H]2CN1C(=O)c1ccccc1`, the composite z-score is 1.42 in assay [1]; -0.649 in assay [3]; 1.36 in assay [4]; 0.652 in assay [5]; 0.139 in [6]; 0.704 in assay [7]. In addition, the composite z-score stood at 0.874 in assay [8], 1.33 in assay [9] and 0.23 in assay [10]. In assay [2], the z-score was -1.73.
With `O=C1O[C@@H](c2ccccc2)[C@@H](c2ccccc2)N2[C@@H](c3ccc(OCCO)cc3)[C@]3(C(=O)Nc4ccc(C#CC5(O)CCCCCC5)cc43)[C@@H](C(=O)O)[C@H]12`, the composite z-score in assay [1] was 0.349; in [3] it was 0.109; in assay [4], 1.29; in assay [5] it was 1.03; in assay [6], -0.0495; in [7], 0.0902. Moreover, the composite z-score was -0.0047 in [8], 0.835 in assay [9] and 0.987 in [10]. The z-score in assay [2] was -0.687.
With `CN1C(=O)C2C(C1=O)C1C=C(c3ccc(CO)cc3)C2C(C2CC2)N1C` (stereo not given), the composite z-score was 0.208 in assay [1]; 0.0075 in assay [3]; 0.0024 in [4]; 0.103 in assay [5]; -0.0664 in assay [6]; -0.138 in assay [7]. Further, the composite z-score in assay [8] is -0.0606; in assay [9] it was 0.149; in assay [10] it was 0.219. In assay [2], the z-score came to 0.203.
As to `COc1ccc(CCNC(=O)[C@@H]2c3ccccc3C(=O)N(Cc3ccccc3OC)[C@H]2c2ccc(CO)cc2)cc1`, the composite z-score in assay [1] is 1.16; in assay [3], -0.321; in assay [4], 0.527; in assay [5] it was -0.103; in [6], -0.0398; in [7] it was -0.423. The composite z-score amounted to 0.938 in [8], 0.966 in assay [9] and 0.75 in assay [10]. Further, the z-score in assay [2] was -1.27.
On to `O=C(NCCN1CCOCC1)[C@@H]1c2ccccc2C(=O)N(Cc2ccc(OC(F)(F)F)cc2)[C@H]1c1ccc(CO)cc1`, for which the composite z-score is 1.25 in [1]; -0.622 in assay [3]; 0.749 in assay [4]; 0.337 in [5]; -0.11 in assay [6]; 0.0756 in [7]. The composite z-score in assay [8] was found to be 0.99; in [9], 1.19; in assay [10] it was 0.0007. This molecule returned a z-score in [2] of -1.29.
As for `CCCN1C(=O)[C@]2(CCC(=O)OC(C)(C)C)N=C(c3ccc(OCCCO)cc3)O[C@@H]2c2ccccc21`, the composite z-score in [1] is 1.17; in [3], -0.399; in assay [4] it was -0.0977; in assay [5] it was -0.148; in assay [6], -0.124; in assay [7], 0.0469. In addition, the composite z-score in assay [8] is 0.175; in assay [9], 3.34; in assay [10] it was 0.28. Further, in assay [2], the z-score was -2.87.
For `CCOC(=O)C[C@H]1[C@H](OC(=O)Cc2ccc3c(c2)OCO3)[C@@H](NC(=O)c2ccc3ccccc3n2)c2cc(OCCCO)ccc2N1C(=O)Cc1ccc(OC)cc1`, the composite z-score in assay [1] was 0.751; in assay [3], 0.394; in [4], 0.436; in assay [5], 0.137; in [6] it was -0.124; in [7], 0.0723. Also, the values for the composite z-score in assay [8], in assay [9] and in assay [10] were -0.0184, 0.6 and 0.597, respectively. In addition, the z-score in [2] was -1.39.
Take `C=CCN1Cc2ccccc2[C@H]2OC(c3ccc(OCCCO)cc3)=N[C@@]2(CCS(=O)(=O)c2ccccc2)C1=O`: the composite z-score was 1.26 in assay [1]; 0.62 in assay [3]; 1.64 in assay [4]; 0.472 in [5]; 0.0704 in assay [6]; -0.0056 in assay [7]. Further, the figures for the composite z-score in [8], in assay [9] and in assay [10] were -0.0831, 1.49 and 1.21, respectively. Further, the z-score in [2] is -1.56.
In the case of `O=C1O[C@@H](c2ccccc2)[C@@H](c2ccccc2)N2[C@@H](c3ccc(OCCO)cc3)[C@]3(C(=O)Nc4ccc(C#CC5(O)CCCCCC5)cc43)[C@@H](C(=O)Nc3nc4ccccc4s3)[C@H]12`, the composite z-score in assay [1] turned out to be 1.44; in assay [3], 0.755; in assay [4], 1.6; in assay [5], 0.646; in assay [6] it was 0.0775; in assay [7], 0.156. In addition, the composite z-score in assay [8] was determined as 0.516; in assay [9] it was 1.34; in [10], 1.41. The same molecule displayed a z-score in [2] of -2.29.
Turning to `CN(C)CCCNC(=O)[C@@]1(C)c2ccccc2C(=O)N(Cc2ccc(OC(F)(F)F)cc2)[C@H]1c1ccc(CO)cc1`, the composite z-score in [1] was 0.0228; in [3] it was -1.01; in assay [4], -0.415; in [5] it was 0.522; in assay [6], -0.115; in assay [7] it was -0.0978. Besides, the figures for the composite z-score in assay [8], in [9] and in [10] were 0.738, 1.76 and 1.5, respectively. Moreover, the z-score in assay [2] is -2.26.

The values are drawn from PubChem BioAssay.
